Laboratory results published in PubChem BioAssay (NCI).
This is part of a sample that, as a whole, favours compounds with a hit. Of some 79,000 tested, about 15% had one in any assay. A number with no mark means an inactive call. Active and inactive are the calls of the source. Rule as the data show it: active = growth inhibition above about 70%; inactive = the rest.

What was measured:
[1] = NCI Yeast Anticancer Drug Screen. Data for the rad50 strain (AID 155);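 also: 0% = growth of vehicle-only cultures of the same strain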; conditions: S. cerevisiae rad50 strain growth inhibition, active compounds read high
Procedure, shortened: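 Relative growth inhibition (compound vs vehicle) was measured in yeast with a defined repair-gene alteration.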

[2] = NCI Yeast Anticancer Drug Screen. Data for the mec2-1 strain (AID 157); conditions: S. cerevisiae mec2-1 strain, active compounds read high
Procedure, shortened: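 Each compound was tested on mec2-1 yeast, a strain altered in DNA damage repair or cell cycle control. Growth inhibition is reported relative to vehicle.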

[3] = NCI Yeast Anticancer Drug Screen. Data for the sgs1 mgt1 strain (AID 161);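 also: 0% = growth of cultures given vehicle only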; conditions: S. cerevisiae sgs1 mgt1 strain, active compounds read high
Procedure, shortened: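 Read-out: growth inhibition vs vehicle controls. Cells: mutant yeast strain deficient in DNA damage repair.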

[4] = NCI Yeast Anticancer Drug Screen. Data for the cln2 rad14 strain (AID 165);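 also: 0% = growth equal to vehicle treated cultures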; conditions: S. cerevisiae cln2 rad14 strain, active compounds read high
Procedure, shortened: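 Test compounds were added to cln2 rad14 yeast cultures; inhibition of growth was then determined by comparison with vehicle treatment.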

[5] = NCI Yeast Anticancer Drug Screen. Data for the bub3 strain (AID 167); conditions: S. cerevisiae bub3 mutant strain, active compounds read high
Procedure, shortened: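 Screening used yeast with an engineered genetic alteration affecting cell cycle control. Compound-exposed cultures were compared with vehicle cultures, and reduced growth was taken as inhibition.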

[6] = NCI Yeast Anticancer Drug Screen. Data for the mlh1 rad18 strain (AID 175); conditions: S. cerevisiae mlh1 rad18 strain growth inhibition, active compounds read high
Procedure, shortened: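 Inhibition values reflect reduced growth of mutant yeast versus vehicle-treated controls following compound exposure; the mutations affect DNA damage repair.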

[7] = at 5.0 µM (retest, dose inferred, filed as 0.5)
[8] = at 50.0 µM (retest, dose inferred, filed as 5.0)

Row | SMILES | growth inhibition [1, 7] | growth inhibition [1, 8] | growth inhibition ([1]; at 50.0 µM) | growth inhibition [2, 7] | growth inhibition [2, 8] | growth inhibition ([2]; at 50.0 µM) | growth inhibition [3, 7] | growth inhibition [3, 8] | growth inhibition ([3]; at 50.0 µM) | growth inhibition [4, 7] | growth inhibition [4, 8] | growth inhibition ([4]; at 50.0 µM) | growth inhibition [5, 7] | growth inhibition [5, 8] | growth inhibition ([5]; at 50.0 µM) | growth inhibition [6, 7] | growth inhibition [6, 8] | growth inhibition ([6]; at 50.0 µM)
1 | COC(=O)C(O)(/C(=N\O)c1ccccc1)c1ccccc1 (stereo not given) | 0% | 0% | 4.8% | 0% | -1% | 16.7% | 5% | 0% | 25.6% | -1% | -5% | 71.1% (active) | 0% | -8% | 29.1% | 0% | -2% | 8.35%
2 | CCCC/C(=N/Nc1ccc([N+](=O)[O-])cc1)C(=O)O | 14% | 97% (active) | 71.5% (active) | 8% | 95% (active) | 24.3% | 14% | 97% (active) | 75% (active) | -3% | 60% | 24.5% | 18% | 98% (active) | 82% (active) | 21% | 98% (active) | 57.4%
3 | CCCCCCCCCCCCCCCC[NH][Ge]([NH]CCCCCCCCCCCCCCCC)([NH]CCCCCCCCCCCCCCCC)[NH]CCCCCCCCCCCCCCCC | 98% (active) | 96% (active) | 87.4% (active) | 99% (active) | 97% (active) | 91.5% (active) | 99% (active) | 96% (active) | 90.2% (active) | 99% (active) | 96% (active) | 89.2% (active) | 99% (active) | 97% (active) | 87.2% (active) | 98% (active) | 95% (active) | 87.2% (active)
4 | COc1cc(NCc2ccc3nc(-c4ccccc4)c(N)nc3c2)cc(OC)c1OC | 7% | -19% | -8.3% | -1% | -12% | -9.45% | -3% | 7% | 50% | 5% | 3% | 16.6% | 8% | -10% | 37.2% | -16% | 5% | 70.3% (active)
5 | O=c1c2ccccc2c2ccccc2n1O | 93% (active) | 92% (active) | 97.5% (active) | 95% (active) | 95% (active) | 97% (active) | 93% (active) | 94% (active) | 96.5% (active) | 76% (active) | 89% (active) | 93.8% (active) | 88% (active) | 91% (active) | 95% (active) | 94% (active) | 94% (active) | 98.3% (active)
6 | CC(C)C1=CC2=CC(=O)C3C(C)(C)CCCC3(C)C2=C(O)C1=O (stereo not given) | 90% (active) | 88% (active) | 87.8% (active) | 99% (active) | 94% (active) | 89.8% (active) | 98% (active) | 94% (active) | 90% (active) | 24% | 86% (active) | 85.5% (active) | 49% | 93% (active) | 87.4% (active) | 96% (active) | 90% (active) | 87.5% (active)
7 | O=C(O)/C=C/c1ccc(Cl)cc1Cl | 6% | 95% (active) | 89.5% (active) | -8% | 56% | 33.5% | 2% | 39% | 65.8% | 1% | 57% | 37.8% | 41% | 85% (active) | 74.3% (active) | 6% | 94% (active) | 92.6% (active)
8 | Cc1c2ccccc2c(CCl)c2ccc3ccccc3c12 | 99% (active) | 98% (active) | 97.7% (active) | 100% (active) | 99% (active) | 97.2% (active) | 100% (active) | 99% (active) | 98.3% (active) | 99% (active) | 99% (active) | 97.5% (active) | 99% (active) | 99% (active) | 98.8% (active) | 100% (active) | 99% (active) | 96.8% (active)
9 | O=C1C(Cl)=C(Cl)C(=C2C(Cl)=C(Cl)C(=O)C(Cl)=C2Cl)C(Cl)=C1Cl | 98% (active) | 99% (active) | 99.5% (active) | 97% (active) | 100% (active) | 99.6% (active) | 91% (active) | 99% (active) | 99.5% (active) | 99% (active) | 99% (active) | 99% (active) | 79% (active) | 98% (active) | 99.5% (active) | 97% (active) | 99% (active) | 99.4% (active)
10 | O=C1C=CC(=O)C1=Cc1ccc(Cl)c(Cl)c1 | 99% (active) | 99% (active) | 98.8% (active) | 100% (active) | 99% (active) | 98.9% (active) | 100% (active) | 98% (active) | 98.7% (active) | 100% (active) | 99% (active) | 99.2% (active) | 100% (active) | 99% (active) | 98.8% (active) | 100% (active) | 99% (active) | 99% (active)
11 | CCN(CC)c1ccc(N=Nc2ccc(-c3nc4ccc[n+](C)c4s3)cc2)cc1 | 99% (active) | 99% (active) | 89.6% (active) | 99% (active) | 99% (active) | 88.8% (active) | 99% (active) | 99% (active) | 88.2% (active) | 100% (active) | 100% (active) | 88.2% (active) | 99% (active) | 99% (active) | 91.1% (active) | 99% (active) | 99% (active) | 88.8% (active)
12 | CC1CCC(C(C)C)C(OC(=O)Nc2ccc(S(=O)(=O)N(C)C)cc2)C1 (stereo not given) | 25% | 82% (active) | 96% (active) | 18% | 92% (active) | 95.2% (active) | 46% | 83% (active) | 96% (active) | 8% | 82% (active) | 95.5% (active) | 29% | 90% (active) | 92.5% (active) | 32% | 88% (active) | 95.8% (active)
13 | CCCCCCCCCCCC(=O)OCCOC(=O)CCCCCCCCCCC | -8% | -5% | -5.95% | -1% | -12% | -11.3% | -22% | -7% | -20.6% | 1% | -5% | -4% | 2% | -12% | -3.35% | 3% | -6% | 7.4%
14 | CN(C)CCSCCN1c2ccccc2Sc2ccc(Cl)cc21 | -5% | 99% (active) | 57.5% | -2% | 99% (active) | 99.7% (active) | -16% | 99% (active) | 98.6% (active) | -8% | 99% (active) | 99% (active) | 4% | 99% (active) | 99.2% (active) | 5% | 99% (active) | 99.5% (active)
15 | CC(C)c1cc2c(cc1O)C(O)C1(O)CCCC(C)(C)[C@H]1CC2 (stereo not given in full) | -6% | 99% (active) | 91.4% (active) | -1% | 100% (active) | 93.7% (active) | -1% | 99% (active) | 93% (active) | -11% | 99% (active) | 91.6% (active) | 6% | 99% (active) | 93% (active) | -3% | 99% (active) | 91.8% (active)
16 | CCCCCCCCCCCCCCCC[n+]1ccc(/C=C/c2ccccc2)cc1 | 75% (active) | 95% (active) | 98.4% (active) | 100% (active) | 96% (active) | 98.8% (active) | 99% (active) | 98% (active) | 98.5% (active) | 46% | 94% (active) | 97.8% (active) | 88% (active) | 97% (active) | 97.8% (active) | 99% (active) | 98% (active) | 97.7% (active)
17 | CCCCCCCCCc1c(O)c(O)c(CCCCCCCCC)c(CCCCCCCCC)c1CCCCCCCCC | 1% | 27% | 54.9% | -11% | 30% | -5.95% | -10% | 28% | 54.9% | 33% | 55% | 49.9% | -6% | 87% (active) | 55.4% | -6% | 38% | 85.3% (active)
18 | O=C1C(Cl)=C(Cl)C(=O)C2CC=CCC12 (stereo not given) | 68% | 97% (active) | 99.3% (active) | 92% (active) | 99% (active) | 99.4% (active) | 92% (active) | 99% (active) | 99.6% (active) | 85% (active) | 99% (active) | 99.1% (active) | 91% (active) | 99% (active) | 99.5% (active) | 90% (active) | 99% (active) | 99.5% (active)
19 | Cc1ccc(NC(=O)CC2SC(N)=NC2=O)cc1C (stereo not given) | -1% | -1% | 87.5% (active) | 3% | 8% | 89.3% (active) | -2% | 5% | 91.2% (active) | 8% | 4% | 80.2% (active) | 0% | -4% | 89.1% (active) | -1% | 6% | 90.3% (active)
20 | CNS(=O)(=O)c1ccccc1C=C(c1ccccc1)c1ccccc1 | 2% | 90% (active) | 93.1% (active) | -12% | 93% (active) | 86.2% (active) | 4% | 93% (active) | 94% (active) | 2% | 89% (active) | 65.8% | -11% | 92% (active) | 81.8% (active) | -2% | 91% (active) | 94.1% (active)
